Biological target: AMP-activated protein kinase, AMPK (Homo sapiens) (UniProt P54646+O43741+P54619+Q9UGJ0+Q9Y478+Q13131+Q9UGI9)
Assay: AMP-dependent Kinase enzyme assay. An in vitro enzyme assay that detects ADP turnover that is directly proportional to AMPK activity. This uses naive AMPK that is activated during the assay with MK-8722
Format: functional
Set-up: scale not given: direction of the effect not stated beside the values
Conditions: 30 µM

Q: `Cc1ncsc1C(=O)OCCN1CCCc2ccccc21` was tested. Which Percent Effect did it give?
A: Its Percent Effect is 8.19%.

Q: For `CCOc1cc(NC(=O)N2CCC3(CCOCC3)C2)ccc1C`, which Percent Effect is on record?
A: The Percent Effect was -0.853%.

Q: With `COC(CNC(=O)c1ccoc1)c1cccc(Cl)c1` (stereo not given) as the molecule, how does the Percent Effect read?
A: Its Percent Effect is -1.5%.

Q: How did the Percent Effect turn out when `O=C(Nc1ccccc1OCCc1ccccn1)N1CCOCC1` was run?
A: The Percent Effect was 10.6%.

Q: `COc1cccc(O[C@H]2CCN(c3nc(C)cc(C)n3)CC[C@@H]2O)c1` was tested. Which Percent Effect did it give?
A: The Percent Effect was 1.31%.

Q: With `COCCC1(C(=O)O)CCCN(C(=O)c2cnc3c(c2)CCCC3)C1` (stereo not given) as the molecule, how does the Percent Effect read?
A: The Percent Effect was 2.02%.

Q: How did the Percent Effect turn out when `COc1ccc(N2CCC(NC(=O)c3ccc(C#N)cc3)CC2)cc1` was run?
A: The Percent Effect was 5.1%.

Q: `CC(C)c1nccc(CN(C)Cc2cccc(-n3cccn3)c2)n1` was tested. Which Percent Effect did it give?
A: Its Percent Effect is -3.37%.

Q: How did the Percent Effect turn out when `Cc1ccccc1CN1CCCC1c1cccc(Nc2nccs2)n1` (stereo not given) was run?
A: The Percent Effect was 16.4%.

Q: `Cc1sc(Oc2ccccc2Cl)nc1C(=O)O` was tested. Which Percent Effect did it give?
A: Its Percent Effect is 10.7%.

Q: How did the Percent Effect turn out when `CC(NCc1cccc(COC2CCCC2)c1)c1cnn(C)c1` (stereo not given) was run?
A: The Percent Effect was 3.6%.

Q: How did the Percent Effect turn out when `COC1CCCOC12CCN(C(=O)NCc1ccco1)CC2` (stereo not given) was run?
A: The Percent Effect was 13%.

Q: For `O=C(c1coc(-c2ccccc2)n1)N1CCCCC1`, which Percent Effect is on record?
A: Its Percent Effect is 0.702%.

Q: With `COc1ccc(CN2C[C@@H]3CC[C@H](C2)N(S(=O)(=O)C2CC2)C3)cc1` as the molecule, how does the Percent Effect read?
A: Its Percent Effect is 10.7%.

Q: `CC(NC(=O)NCc1ccccn1)c1cccs1` (stereo not given) was tested. Which Percent Effect did it give?
A: Its Percent Effect is -0.209%.

Q: Which Percent Effect does the source give for `CCNc1ncc(C(=O)NCc2csc(C)n2)cn1` here?
A: Its Percent Effect is -2.12%.

Q: `Cc1nonc1CN(C)c1nc(-c2ccco2)nc2c1CCN(C)CC2` was tested. Which Percent Effect did it give?
A: Its Percent Effect is 4.86%.

Q: How did the Percent Effect turn out when `Cc1occc1C(=O)Nc1cccc(C(=O)OCC2CCCN2)c1` (stereo not given) was run?
A: Its Percent Effect is -5.07%.

Q: `CCC(C(=O)N(Cc1ccccn1)C1CCCCC1)n1cccn1` (stereo not given) was tested. Which Percent Effect did it give?
A: Its Percent Effect is 1.8%.

Q: Which Percent Effect does the source give for `CCNC(=O)c1ccc(NC2CCOC3(CCCC3)C2)nn1` (stereo not given) here?
A: Its Percent Effect is 2.07%.

Q: Which Percent Effect does the source give for `Nc1cc(N2CCC(c3cc(Cc4ccccc4)n[nH]3)CC2)ccn1` here?
A: Its Percent Effect is -5.64%.

Q: For `O=C(Cn1nc2ccccc2n1)N1CCCC(O)(CN2CCCC2)C1` (stereo not given), which Percent Effect is on record?
A: Its Percent Effect is -2.27%.

Q: Which Percent Effect does the source give for `CCNC(=O)[C@@H]1C[C@@H](N)CN1C(=O)c1cc2ccccc2[nH]1` here?
A: Its Percent Effect is 8.12%.

Q: For `Cc1nn(C)c(C)c1-c1ccc(=O)n(C(C)C(=O)NC2CCCC2)n1` (stereo not given), which Percent Effect is on record?
A: Its Percent Effect is 9.03%.

Q: Which Percent Effect does the source give for `Cc1cnn(CCNCC(=O)N2CCN(c3ncccn3)CC2)c1` here?
A: The Percent Effect was -6.6%.

Q: For `O=C(O)c1ccn(-c2cccc(NC(=O)c3ccccc3Cl)c2)n1`, which Percent Effect is on record?
A: Its Percent Effect is 0.768%.

Q: How did the Percent Effect turn out when `Cc1noc(CS(=O)(=O)c2cc(F)ccc2F)n1` was run?
A: Its Percent Effect is -0.296%.

Q: `O=C(NCCCc1nnc2ccccn12)c1ccccc1C1CCNC1` (stereo not given) was tested. Which Percent Effect did it give?
A: The Percent Effect was 1.24%.

Q: With `COC(=O)CC1CN(Cc2ccn(-c3ccc(F)cc3)n2)CCO1` (stereo not given) as the molecule, how does the Percent Effect read?
A: Its Percent Effect is -6.96%.

Q: `Clc1ccc(COCC2CCN(Cc3ccccn3)CC2)cc1` was tested. Which Percent Effect did it give?
A: The Percent Effect was 4.9%.

Q: For `Cc1nn(C)cc1C(=O)N1CCC(C(=O)c2nc3ccccc3s2)CC1`, which Percent Effect is on record?
A: Its Percent Effect is 20.7%.

Q: `CN(C)c1ncccc1NC(=O)COC1CCCC1` was tested. Which Percent Effect did it give?
A: The Percent Effect was 6.19%.

Q: Which Percent Effect does the source give for `Cc1csc(C(=O)N2CCC(S(C)(=O)=O)CC2)c1` here?
A: The Percent Effect was -2.86%.

Q: Which Percent Effect does the source give for `OCCC1CCN(c2ccnc3ccsc23)C1` (stereo not given) here?
A: Its Percent Effect is 1.38%.

Q: Which Percent Effect does the source give for `CC(C)N(Cc1ccc(C(=O)O)o1)C(C)C` here?
A: The Percent Effect was 2.21%.

Q: Which Percent Effect does the source give for `O=C(NCC1CCOC1)c1cc(-c2ccccc2Cl)[nH]n1` (stereo not given) here?
A: The Percent Effect was 2.35%.

Q: Which Percent Effect does the source give for `Cc1noc(C)c1CC(=O)N1CCCC(Cn2ccnc2C)C1` (stereo not given) here?
A: Its Percent Effect is -4.07%.

Q: For `O=C(O)[C@H]1C[C@H](C(=O)NCc2ccncc2)CN(CCC(F)(F)F)C1`, which Percent Effect is on record?
A: Its Percent Effect is -2.07%.

Q: `COc1ncc(CN2CCC3(CCNC(=O)CC3)CC2)cn1` was tested. Which Percent Effect did it give?
A: Its Percent Effect is -1.6%.

Q: Which Percent Effect does the source give for `O=C(CCn1cccn1)NCCOc1ccc2c(c1)OCO2` here?
A: The Percent Effect was -5.16%.

Source: ChEMBL document CHEMBL3988442, “University of Dundee, Small-Polar-MMV Screening Library” (2021)
